# Measured values reported in PubChem BioAssay (NCATS).
# Values joined by “and” are separate entries in the source; they are usually repeats but may differ in a detail not shown here. Equal values may be shown once. Inconclusive results are not listed. Entries that show only a call come without a potency. Active and inactive are the calls of the source. Calls come from the whole dose curve; as a rule, active = well fitted curve in the direction sought with a large enough effect; inconclusive = small, poorly fitted or top-dose-only effect, or another doubt; inactive = no such curve, though single readings can be large; an effect the other way counts as inactive or inconclusive.
# Columns and labels:
# [1] = molecular target: N-terminal Xaa-Pro-Lys N-methyltransferase 1 (Homo sapiens) (UniProt Q9BV86); test: qHTS Assay for Inhibitors of N-terminal methyltransferase 1 (NTMT1): LOPAC validation of the NTMT1 SAHH-coupled ThioGlo3 Assay (AID 1347143); details: recombinant NTMT1, SAHH-coupled ThioGlo3 fluorescence; series mostly up to 114 µM;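 note: SAH from peptide methylation measured as thiol fluorescence via SAHH coupling and ThioGlo3; nearly all actives have a fitted effect of over 70% in size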; note: potency is the fitted concentration of half-maximal effect
# Procedure, shortened: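 NTMT1 125nM + cpds (various conc.), 1 min RT; add SAM 100uM/SAHH 10uM/ThioGlo3 15uM (addition mix). SAHH-coupled thiol detection, Ex340/Em450, t0 and 30 min RT; signal normalized to background. LOPAC 1280-cpd pilot.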
# [2] = system: Zika virus NS2B-NS3 protease; test: Primary screen GU AMC qHTS for Zika virus inhibitors (AID 1347154); details: Zika NS2B-NS3 unlinked protease, AMC fluorogenic substrate; series mostly up to 54.1 µM; note: nearly all actives have a fitted effect of over 70% in size; note: potency is the fitted concentration of half-maximal effect
# Procedure, shortened: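 Fluorogenic AMC-substrate cleavage by noncovalent NS2B-NS3 protease complex (25 nM, pH 8.0 Tris buffer with Tween 20) followed for 15 minutes at room temperature (~20% conversion). Percent inhibition from ex340/em450 signal change, fitted by 4-parameter Hill equation.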
# [3] = system: Zika virus NS2B-NS3 protease (unlinked complex); test: Primary screen GU Rhodamine qHTS for Zika virus inhibitors: Unlinked NS2B-NS3 protease assay (AID 1347159); details: Recombinant ZIKV NS2B-NS3 protease, Rhodamine110 substrate fluorescence; series mostly up to 107 µM; note: nearly all actives have a fitted effect of over 60% in size
# Procedure, shortened: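 Buffer 10 mM Tris-HCl pH 8.0, 0.01% Tween 20. Unlinked protease 25 nM; compound preincubation 15 min, RT, protected from light. Substrate Rhod110, 1.5 microM; ~15% conversion in 15 min.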
# [4] = system: Zika virus NS2B-NS3 protease (linked construct); test: Primary screen NINDS Rhodamine qHTS for Zika virus inhibitors (AID 1347160); details: purified NS2B-NS3 protease, Rhodamine110 substrate fluorescence; series mostly up to 57.1 µM; note: nearly all actives have a fitted effect of over 55% in size
# Procedure, shortened: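 Aprotinin served as in-plate control. Conditions: 25 nM linked NS2B-NS3, pH 8.0 Tris buffer, titrated compounds, 15 min preincubation and 15 min reaction with 1.5 microM Rhod110 substrate at room temperature.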
# [5] = system: Zika virus NS2B-NS3 protease (unlinked); test: Optimization of GU AMC qHTS for Zika virus inhibitors: Unlinked NS2B-NS3 protease assay (AID 1347151); details: recombinant ZIKV NS2B-NS3 protease, fluorogenic AMC substrate; series mostly up to 52.5 µM; note: nearly all actives have a fitted effect of over 80% in size; note: potency is the fitted concentration of half-maximal effect
# Procedure, shortened: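 Unlinked protease (25 nM final); buffer 10 mM Tris-HCl pH 8.0 + 0.01% Tween 20; AMC substrate; 15 min RT, dark; Δfluorescence normalized to no-inhibitor/no-enzyme controls; 4-parameter Hill fit.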
# [6] = molecular target: Lysine-specific demethylase 5B (Homo sapiens) (UniProt Q9UGL1); test: Optimization screen for KDM5B Histone Demethylases FDH coupled qHTS against the LOPAC library (AID 1347166); details: KDM5B demethylation, FDH-coupled NADH fluorescence (FDH is formaldehyde dehydrogenase); series mostly up to 57.5 µM
# Procedure, shortened: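 KDM5BDeltaAP (200nM final) in 50mM HEPES pH 7.5, 0.01% Tween-20 was preincubated with compound for 10 min at room temperature. A substrate mix of 12.5uM H3K4Me3, 25uM a-ketoglutarate, ascorbate, Fe2+, NAD+ and formaldehyde dehydrogenase was then added. NADH fluorescence (340/450 nm) was read initially and after 30 min.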
# Furin (Homo sapiens) = Furin (Homo sapiens) (UniProt P09958); test: Furin counterscreen qHTS for Zika virus inhibitors (AID 1347149); details: furin enzymatic counterscreen, fluorogenic substrate; series mostly up to 57.5 µM; note: potency is the fitted concentration of half-maximal effect; nearly all actives have a fitted effect of over 70% in size
# Procedure, shortened: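 Counterscreen measures cleavage of 2 microM BOC-RVRR-AMC, below its ~15 microM Km, by 5 nM full-length human furin at pH 7.0 after a 15-min compound preincubation. Inhibition derives from the 15-min fluorescence increase at 37C.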
# [7] = system: Zika virus NS2B-NS3 protease (linked construct); test: Confirmatory screen NINDS AMC qHTS for Zika virus inhibitors (AID 1347152); details: Purified linked NS2B-NS3, AMC substrate fluorescence; series mostly up to 56.6 µM; note: potency is the fitted concentration of half-maximal effect; nearly all actives have a fitted effect of over 70% in size
# Procedure, shortened: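 Enzyme (1 nM, linked construct) was preincubated with compound for 15 minutes at room temperature in 10 mM Tris-HCl pH 8.0 with 0.01% Tween 20. Bz-Nle-Lys-Arg-Arg-AMC was then added to 10 microM, and AMC fluorescence was recorded immediately and after 15 minutes.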
# [8] = system: Zika virus NS2B-NS3 protease (unlinked complex); test: Confirmatory screen GU AMC qHTS for Zika virus inhibitors (AID 1347153); details: Recombinant NS2B-NS3 protease, AMC substrate fluorescence; series mostly up to 57.1 µM; note: nearly all actives have a fitted effect of over 70% in size
# Procedure, shortened: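 Noncovalent NS2B hydrophilic domain/NS3 protease complex (25 nM) in 10 mM Tris-HCl pH 8.0, 0.01% Tween 20 was preincubated 15 min at room temperature with compounds. Then 10 µM AMC substrate (Km 18.3 µM) was added; fluorescence was read over 15 min and fitted to a 4-parameter Hill equation.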
# [9] = Confirmatory screen NINDS Rhodamine qHTS for Zika virus inhibitors (AID 1347161); details: purified enzyme assay, Rhodamine110 substrate fluorescence, 15 min; series mostly up to 114 µM; note: nearly all actives have a fitted effect of over 60% in size; note: potency is the fitted concentration of half-maximal effect
# Procedure, shortened: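 Purified NS2B-NS3 protease with the NS2B hydrophilic domain joined by a flexible linker (25 nM) in 10 mM Tris-HCl pH 8.0, 0.01% Tween 20, preincubated 15 min at RT with compound; Rhodamine110 peptide substrate 1.5 µM; fluorescence change over 15 min; 4-parameter Hill fit.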
# [10] = HepG2 cells viability qHTS for Zika virus inhibitors (AID 1347168); details: Zika counter-screen; series mostly up to 45.9 µM
# Procedure, shortened: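 Luminescent ATP readout (CellTiter Glo) after 30 min at 37 degrees C gives viability; cells in DMEM + 4% FBS were treated 24 to 48 hours with compound, following overnight attachment.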
# [11] = Confirmatory screen GU Rhodamine qHTS for Zika virus inhibitors qHTS (AID 1347157); details: purified enzyme assay, Rhodamine110 substrate fluorescence, 15 min; series mostly up to 114 µM
# Procedure, shortened: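 Percent inhibition came from the 15-min rise in Rhodamine110 fluorescence (1.5 microM substrate, ~15% conversion), normalized to no-inhibitor and no-enzyme wells and Hill-fitted. Unlinked protease, 25 nM, pH 8.0 Tris buffer; compounds up to 114 microM, 15-min preincubation.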
# [12] = ZIKV-mCherry secondary qHTS for Zika virus inhibitors (AID 1347158); details: Vero cells, ZIKV-mCherry infection imaging, 48-72 h; series mostly up to 32.6 µM; note: potency is the fitted concentration of half-maximal effect
# Procedure, shortened: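 Percent infection is the share of Hoechst-identified Vero nuclei with mCherry signal above 450 RFU (3 SD over negative controls). Cells were infected with recombinant ZIKV-mCherry at MOI 1 after compound addition and imaged 48–72 h later.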
# [13] = system: Zika virus NS2B-NS3 protease (linked); test: 384 well plate NINDS AMC confirmatory qHTS for Zika virus inhibitors (AID 1347163); details: Recombinant NS2B-NS3 protease, Ac-VKTGKR-AMC fluorescence; series mostly up to 100 µM; note: potency is the fitted concentration of half-maximal effect; nearly all actives have a fitted effect of over 50% in size
# Procedure, shortened: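 Fluorescence at 355/460 nm was read after 25 minutes of cleavage of 30 microM Ac-VKTGKR-AMC at room temperature, in the dark. Before substrate addition, compounds (up to 1 mM final) sat ~15 minutes with 5, 30 or 60 nM linked protease. Signals were normalized to no-enzyme and no-inhibitor wells.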
# [14] = system: Zika virus NS2B-NS3 protease (linked construct); test: 384 well plate NINDS Rhodamine confirmatory qHTS for Zika virus inhibitors (AID 1347164); details: rhodamine-110 peptide substrate fluorescence; series mostly up to 100 µM;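 note: fluorescence from protease cleavage of Ac-LKRR-rhodamine 110 substrate; top concentration of the series differs between compounds; nearly all actives have a fitted effect of over 65% in size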
# Procedure, shortened: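 Enzyme (final 5/30/60 nM) + cpd (DMSO), ~15 min; add Ac-LKRR-Rd 10 microM final; 25 min RT, dark; FI ex 485/em 538; normalized to no-enzyme, no-inhibitor ctrls; aprotinin intraplate ctrl.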
# Sequence of Furin (Homo sapiens) (P09958 whole entry, looked up): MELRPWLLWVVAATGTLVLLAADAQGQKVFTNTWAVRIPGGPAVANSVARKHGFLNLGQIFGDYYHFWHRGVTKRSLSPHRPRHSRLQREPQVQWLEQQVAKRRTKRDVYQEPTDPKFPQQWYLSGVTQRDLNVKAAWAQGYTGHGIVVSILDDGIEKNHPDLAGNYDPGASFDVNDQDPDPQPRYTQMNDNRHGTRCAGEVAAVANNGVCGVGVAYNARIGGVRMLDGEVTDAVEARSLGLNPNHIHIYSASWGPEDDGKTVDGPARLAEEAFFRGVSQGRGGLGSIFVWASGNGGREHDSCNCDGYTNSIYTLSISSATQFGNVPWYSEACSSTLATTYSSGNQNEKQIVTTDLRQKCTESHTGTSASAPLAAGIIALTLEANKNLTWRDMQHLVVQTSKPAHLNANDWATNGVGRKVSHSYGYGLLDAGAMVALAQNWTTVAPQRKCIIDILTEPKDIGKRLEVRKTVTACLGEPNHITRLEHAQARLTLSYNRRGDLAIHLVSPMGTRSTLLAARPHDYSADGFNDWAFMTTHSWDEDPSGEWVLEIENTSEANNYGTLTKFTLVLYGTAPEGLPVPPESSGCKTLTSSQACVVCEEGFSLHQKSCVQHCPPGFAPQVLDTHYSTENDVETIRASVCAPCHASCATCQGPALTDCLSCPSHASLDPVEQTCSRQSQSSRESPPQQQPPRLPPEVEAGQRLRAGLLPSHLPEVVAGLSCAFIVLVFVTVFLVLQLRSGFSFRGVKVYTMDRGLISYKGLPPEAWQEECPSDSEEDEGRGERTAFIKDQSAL
# Sequence of Lysine-specific demethylase 5B (Homo sapiens) (Q9UGL1 whole entry, looked up): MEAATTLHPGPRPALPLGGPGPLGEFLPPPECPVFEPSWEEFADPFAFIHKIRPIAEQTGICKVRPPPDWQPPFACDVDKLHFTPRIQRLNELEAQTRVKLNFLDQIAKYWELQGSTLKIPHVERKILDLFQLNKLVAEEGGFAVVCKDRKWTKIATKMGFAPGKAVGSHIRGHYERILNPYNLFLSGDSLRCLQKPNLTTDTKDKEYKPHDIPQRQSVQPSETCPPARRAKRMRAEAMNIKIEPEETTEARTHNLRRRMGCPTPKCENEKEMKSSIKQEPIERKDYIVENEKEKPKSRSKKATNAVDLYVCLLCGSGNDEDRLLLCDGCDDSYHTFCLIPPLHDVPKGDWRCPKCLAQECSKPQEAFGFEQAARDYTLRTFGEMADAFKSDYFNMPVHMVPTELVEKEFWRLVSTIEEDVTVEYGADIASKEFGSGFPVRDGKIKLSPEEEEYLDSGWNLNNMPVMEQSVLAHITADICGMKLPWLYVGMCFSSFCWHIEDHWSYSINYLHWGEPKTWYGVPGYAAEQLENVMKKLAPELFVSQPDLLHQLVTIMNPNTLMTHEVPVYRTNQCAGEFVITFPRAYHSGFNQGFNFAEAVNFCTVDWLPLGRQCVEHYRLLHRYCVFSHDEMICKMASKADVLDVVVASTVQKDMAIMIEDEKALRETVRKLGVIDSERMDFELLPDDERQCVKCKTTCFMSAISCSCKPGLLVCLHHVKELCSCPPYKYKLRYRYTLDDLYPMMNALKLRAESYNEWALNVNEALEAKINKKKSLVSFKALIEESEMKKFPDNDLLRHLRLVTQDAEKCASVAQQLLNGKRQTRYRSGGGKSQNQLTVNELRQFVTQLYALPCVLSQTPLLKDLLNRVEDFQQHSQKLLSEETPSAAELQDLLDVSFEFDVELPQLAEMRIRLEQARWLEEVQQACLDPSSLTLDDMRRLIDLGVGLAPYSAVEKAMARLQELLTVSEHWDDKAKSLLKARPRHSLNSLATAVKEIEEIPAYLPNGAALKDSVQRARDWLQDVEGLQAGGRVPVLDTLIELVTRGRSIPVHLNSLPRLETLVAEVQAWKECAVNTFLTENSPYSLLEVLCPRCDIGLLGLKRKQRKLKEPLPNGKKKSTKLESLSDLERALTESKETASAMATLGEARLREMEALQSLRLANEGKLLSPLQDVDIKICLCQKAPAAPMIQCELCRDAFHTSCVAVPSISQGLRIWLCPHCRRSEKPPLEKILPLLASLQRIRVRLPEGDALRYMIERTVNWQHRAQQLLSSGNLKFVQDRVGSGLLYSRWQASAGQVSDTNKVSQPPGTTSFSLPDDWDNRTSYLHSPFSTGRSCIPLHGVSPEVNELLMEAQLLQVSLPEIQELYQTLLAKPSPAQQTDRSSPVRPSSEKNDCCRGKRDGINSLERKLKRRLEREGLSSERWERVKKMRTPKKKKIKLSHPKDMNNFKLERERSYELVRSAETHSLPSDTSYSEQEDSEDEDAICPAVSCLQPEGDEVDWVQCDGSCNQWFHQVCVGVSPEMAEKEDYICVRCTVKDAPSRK
# Sequence of N-terminal Xaa-Pro-Lys N-methyltransferase 1 (Homo sapiens) (Q9BV86 whole entry, looked up): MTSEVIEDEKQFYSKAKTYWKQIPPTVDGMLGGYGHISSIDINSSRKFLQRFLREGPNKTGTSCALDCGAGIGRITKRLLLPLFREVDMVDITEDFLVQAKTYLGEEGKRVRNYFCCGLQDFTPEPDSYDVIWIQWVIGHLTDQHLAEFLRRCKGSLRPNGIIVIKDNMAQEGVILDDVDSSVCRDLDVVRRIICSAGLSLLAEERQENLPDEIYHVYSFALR
structure (smiles),measurement,setting,value
CS(=O)(=O)c1cccc(CNc2nc(Nc3ccc4c(c3)CCC(=O)N4)ncc2C(F)(F)F)c1,Potency,[1],56.2 µM (active)
same,Potency,[2],inactive
same,Potency,[3],inactive
same,Potency,[4],inactive
c1ccc([C@H]2CN3CCSC3=N2)cc1,Potency,[1],inactive
same,Potency,[5],inactive
same,outcome,[6],inactive
CC(C)NCC(O)COc1ccc(COCCOC(C)C)cc1 (centres undefined),Potency,[1],inactive
same,Potency,[5],inactive
same,Potency,[2],inactive
same,outcome,[6],inactive
CC(C[N+](C)(C)C)OC(N)=O (centres undefined),Potency,[1],inactive
same,Potency,[5],inactive
same,Potency,[2],inactive
same,outcome,[6],inactive
CCCc1nc2c(C)cc(-c3nc4ccccc4n3C)cc2n1Cc1ccc(-c2ccccc2C(=O)O)cc1,Potency,Furin (Homo sapiens),24.1 µM (active)
same,Potency,[7],21.5 µM (active)
same,Potency,[8],inactive
same,Potency,[9],13.9 µM (active)
same,outcome,[10],inactive
Cc1cc2c(C(C)C)c(O)c(O)c(C=O)c2c(O)c1-c1c(C)cc2c(C(C)C)c(O)c(O)c(C=O)c2c1O,Potency,[1],56.2 µM (active)
same,Potency,[5],0.377 µM (active)
same,Potency,[11],2.51 µM (active)
same,Potency,[12],2.51 µM (active)
same,Potency,[9],2 µM (active)
same,Potency,[13],35.5 µM (active)
same,Potency,[14],inactive
CCn1cc(C(=O)O)c(=O)c2cc(F)c(N3CCNC(C)C3)c(F)c21 (centres undefined),Potency,[1],56.2 µM (active)
same,Potency,Furin (Homo sapiens),24.1 µM (active)
same,Potency,[5],26.7 µM (active)
same,Potency,[7],24.1 µM (active) and 27.1 µM (active)
same,Potency,[2],29.9 µM (active)
same,Potency,[9],inactive
same,outcome,[10],inactive
Cc1cnc(NC(=O)C2=C(O)c3ccccc3S(=O)(=O)N2C)s1,Potency,[1],inactive
same,Potency,[5],inactive
same,Potency,[2],inactive
same,outcome,[6],inactive
Clc1cccc(Cl)c1NC1=NCCN1,Potency,[1],inactive
same,Potency,[5],inactive
same,outcome,[6],inactive
CC(C)(C)NCC(O)c1ccc(O)c(CO)c1 (centres undefined),Potency,[1],inactive
same,Potency,[5],inactive
same,outcome,[6],inactive
